Out of some 310,000 compounds screened, about 14,000 (4.5%) showed an effect of 50% or more. Effects have a minus sign here. The entries come from a sample that favours strong results as a whole.
Biological target: human ether-à-go-go-related gene (hERG) potassium channel (human, UniProt Q12809)
Assay: primary screen, population patch clamp on CHO cells stably expressing hERG; higher = less effect of the substance
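Note: peak tail current of the secondary pulse compared with the same well before compound.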

Chain of human ether-à-go-go-related gene (hERG) potassium channel (Q12809 whole entry, looked up): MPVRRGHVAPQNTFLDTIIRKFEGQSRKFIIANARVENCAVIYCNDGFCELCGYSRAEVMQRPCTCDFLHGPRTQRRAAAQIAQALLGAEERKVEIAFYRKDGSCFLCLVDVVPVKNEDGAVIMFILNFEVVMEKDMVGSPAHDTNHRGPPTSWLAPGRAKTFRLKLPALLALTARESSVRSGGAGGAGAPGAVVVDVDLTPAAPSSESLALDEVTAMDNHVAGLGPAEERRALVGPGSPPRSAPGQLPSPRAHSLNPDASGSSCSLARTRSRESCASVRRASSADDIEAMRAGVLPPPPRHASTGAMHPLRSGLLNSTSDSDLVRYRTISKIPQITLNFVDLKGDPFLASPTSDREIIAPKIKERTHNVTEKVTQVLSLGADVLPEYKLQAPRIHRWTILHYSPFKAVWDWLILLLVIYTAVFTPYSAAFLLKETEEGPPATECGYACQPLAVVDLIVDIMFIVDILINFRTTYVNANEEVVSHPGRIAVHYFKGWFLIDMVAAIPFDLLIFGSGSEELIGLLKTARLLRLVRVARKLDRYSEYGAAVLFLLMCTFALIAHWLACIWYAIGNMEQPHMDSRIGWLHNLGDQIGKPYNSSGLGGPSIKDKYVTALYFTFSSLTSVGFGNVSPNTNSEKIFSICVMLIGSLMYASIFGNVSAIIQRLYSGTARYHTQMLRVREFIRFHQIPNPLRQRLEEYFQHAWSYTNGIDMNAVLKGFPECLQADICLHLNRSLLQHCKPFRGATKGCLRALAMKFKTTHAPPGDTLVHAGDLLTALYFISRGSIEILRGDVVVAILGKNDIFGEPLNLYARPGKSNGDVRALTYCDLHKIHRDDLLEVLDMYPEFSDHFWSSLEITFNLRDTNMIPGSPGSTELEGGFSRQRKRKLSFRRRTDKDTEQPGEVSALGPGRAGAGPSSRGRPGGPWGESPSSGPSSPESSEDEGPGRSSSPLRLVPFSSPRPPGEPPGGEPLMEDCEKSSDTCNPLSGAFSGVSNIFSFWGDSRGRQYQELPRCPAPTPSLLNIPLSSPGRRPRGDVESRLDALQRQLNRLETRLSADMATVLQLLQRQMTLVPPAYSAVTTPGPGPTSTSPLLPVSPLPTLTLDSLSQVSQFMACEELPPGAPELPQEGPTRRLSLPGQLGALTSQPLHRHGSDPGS

Row | Structure (SMILES) | hERG current change (%, negative = inhibition) at 10uM [%]
1 | O=C(NCc1cccc(C(F)(F)F)c1)C1CC2Cn3c(nc4ccccc43)C2N1Cc1ccccc1 (stereo not drawn) | -57.8
2 | Cc1oc(-c2cccc(Cl)c2)nc1CN1CCC(C(=O)NC2CC2)CC1 | 16.2
3 | CC(C)(C)C(=O)N1CCN(c2ccc([N+](=O)[O-])c(NCc3cccnc3)c2)CC1 | -29.3
4 | COc1ccccc1CNC(=O)CCNC(=O)C1CCN(S(=O)(=O)c2ccccc2)CC1 | -7.65
5 | CCC(CC)C(=O)Nc1nnc(S(=O)(=O)N2CCc3ccccc32)s1 | 17.9
6 | CCOC(=O)c1ccc(NC(=S)NC2CCCC2)cc1 | -7.86
7 | CC(C)(C)c1ccc(Cn2nnc3c(=O)[nH]c(C4CCN(C(=O)Cc5cccs5)CC4)nc32)cc1 | -4.81
8 | CCCCn1c(O)c(C(C)=NCCN2CCCCC2)c(=O)[nH]c1=O | -21.7
9 | CC(=O)Nc1ccc(CN2CCC(n3nccc3NC(=O)CCc3ccccc3)CC2)cc1 | -5.87
10 | NC(=O)CSc1nnc(-c2cccs2)n1-c1ccccc1 | 10.2
11 | CC(=O)Nc1ccc(S(=O)(=O)N2CCN(S(=O)(=O)c3ccccc3)CC2)cc1 | 11.7
12 | CS(=O)(=O)n1nc(-c2cccnc2)nc1NCc1ccccc1 | 43.9
13 | CC1=C(C(=O)Nc2ccc(C(=O)NCCCN3CCCCC3)cc2)SCCO1 | -24.8
14 | O=C(CSc1nnc(-c2ccccc2)o1)NC1CCCCC1 | -16.6
15 | Cl.O=C(CCN1CCCC1)Nc1ccccc1 | 4.69
16 | COc1ccc(OC)c(Nc2cc(C)nc3ccc(C)cc23)c1 | -68.6
17 | Nc1ccc(-c2nc3ccc(N)cc3[nH]2)cc1 | 7.85
18 | COc1ccccc1C(=O)NNC(=O)C1CC=CCC1 (stereo not drawn) | 18.7
19 | COc1ccccc1NC(=S)NCC1CCCO1 (stereo not drawn) | 8.94
20 | Cc1ccc(OCCC(=O)OCC(=O)c2c(N)n(C)c(=O)n(C)c2=O)cc1 | -58.3
21 | Cc1ccccc1OCCC(=O)OCC(=O)Nc1cc(S(=O)(=O)N2CCOCC2)ccc1Cl | -27.8

Row | Structure (SMILES) | hERG current change (%, negative = inhibition) at 10uM [%]
22 | Nc1ccccc1C(=O)NCCCN1CCN(c2cccc(Cl)c2)CC1 | -71.4
23 | CCn1cc(C(=O)NCC(OC)OC)c(=O)c2cc(S(=O)(=O)N3CCCC3)ccc21 | 10.3
24 | CN(Cc1cnccn1)C(=O)CC1C(=O)NCCN1Cc1ccc(F)cc1Cl (stereo not drawn) | 20
25 | CC1=NN(C(N)=S)C(=O)C1N=Nc1c(Br)cc(Br)cc1Br (stereo not drawn) | -8.08
26 | COc1cc(/C=N/NC(=O)CSc2n[nH]c(=O)[nH]c2=O)cc(OC)c1O | 28.8
27 | O=S(=O)(NC1CCCC1)c1cc(F)ccc1F | -8.75
28 | O=C(NCc1nnc(SCC(=O)N2CCCC2)o1)c1ccc(F)cc1 | 14.3
29 | COc1ccc(CCNC(=O)c2ccc3c(c2)SC2=NS(=O)(=O)CCN23)cc1 | -60.4
30 | O=C1C2CSCN2C(=O)CN1CCCN1CCN(C(c2ccccc2)c2ccccc2)CC1 (stereo not drawn) | -53.6
31 | CCOc1ccc(-c2n[nH]c(C)c2-c2ccccn2)c(O)c1 | 13.6
32 | Cc1cc(C(=O)N/N=C/C=C/c2ccc([N+](=O)[O-])cc2)n[nH]1 | -53
33 | CCOc1ccc(S(=O)(=O)Nc2ccc(C(=O)NCC3(N4CCCCC4)CCCCC3)cc2)cc1 | -45.8
34 | CCn1c(CNC(=O)c2ccccc2F)nnc1SCC(=O)NC1CCCCC1C (stereo not drawn) | 31.8
35 | O=c1c(C(c2nnnn2C2CCCCC2)N2CCCCC2)coc2ccc(Cl)cc12 (stereo not drawn) | 0.931
36 | CNC(=O)Nc1cc(C(F)(F)F)cc(C(F)(F)F)c1 | 14.3
37 | Cc1c(NS(=O)(=O)c2ccc(Cl)c(C(=O)OC(C)C(=O)N3CCOCC3)c2)c(=O)n(-c2ccccc2)n1C (stereo not drawn) | 5.07
38 | O=C(c1cn(-c2ccccc2)nc1-c1cccnc1)N1CCN(S(=O)(=O)c2cccc(F)c2)CC1 | -13.6
39 | O=C(COC(=O)CNC(=O)c1cccc(Br)c1)Nc1nnc(-c2ccccc2)o1 | -0.546
40 | O=C(CC1(O)C(=O)Nc2ccccc21)c1ccc2c(c1)OCO2 (stereo not drawn) | -3.95
41 | Cn1c(=O)n(C)c2cc(NC(=O)COc3ccc(F)cc3)ccc21 | -41.8
42 | O=C(COc1ccc(Cl)cc1)NCCCNC(=O)c1cnccn1 | -10.2

Row | Structure (SMILES) | hERG current change (%, negative = inhibition) at 10uM [%]
43 | Cc1ccccc1NC(=O)NCCCN1CCN(C)CC1 | 28.1
44 | O=C(NCCCN1CCOCC1)c1ccc2ccccc2c1 | -2.68
45 | COc1ccc(C(=O)c2coc3ccc(O)cc23)cc1 | 7.61
46 | Cc1cc(=O)oc2c(C)c(OCC(=O)N3CCN(C(=O)C4COc5ccccc5O4)CC3)ccc12 (stereo not drawn) | -50.4
47 | O=C(C1CCC1)N1CCC(O)(c2cccc(F)c2)CC1 | 14.6
48 | O=[N+]([O-])c1ccc(-c2ccc(/C=N/c3c(-c4ccco4)nc4ccccn34)o2)cc1 | 8.33
49 | O=C(NCCCc1ccccc1)c1cc([N+](=O)[O-])ccc1Cl | -12.3
50 | CCOC(=O)[C@H]1[C@H]2COc3ccc(OC)cc3[C@@H]2N2C(=O)CN(Cc3ccc(F)cc3)C(=O)[C@@]12C | -26.5
51 | CN(Cc1cccnc1)Cc1c(C(=O)N2CCc3ccccc3C2)nc2ccc(Cl)cn12 | -20.1
52 | O=C(Nc1ccccc1)N(Cc1ccc(Cl)cc1)CC(O)C(F)(F)F (stereo not drawn) | 8.33
53 | CC(=O)Nc1cccc(NC(=O)CSc2nnc(Cc3cccn3C)n2-c2ccc(C)cc2)c1 | -11.9
54 | COC(=O)c1cc2c(cc1NC(=O)CSCCc1ccccn1)OCO2 | 7.82
55 | Cc1cc(C)n2nc(CC(=O)NCc3ccc(F)cc3)nc2n1 | -0.0725
56 | c1ccc(-c2cnc(-c3ccccn3)nn2)cc1 | 18.6
57 | O=[N+]([O-])c1nn(-c2ccccc2)[n+]([O-])c1N1CCN(c2ccccc2)CC1 | -0.32
58 | O=C(NCC(=O)N1CCN(C(=O)c2ccccc2)CC1)c1ccccc1 | 5.05
59 | O=C(COC(=O)c1cc([N+](=O)[O-])ccc1N1CCOCC1)NCCc1ccccc1 | -45.4
60 | CC(=O)Nc1cccc(C(=O)Nc2ccccc2N2CCOCC2)c1 | -0.962
61 | Cc1cc(C)cc(N(CC(=O)Nc2cc(C)ccc2C)S(=O)(=O)c2c(C)[nH]c(=O)[nH]c2=O)c1 | 5.03
62 | Cc1ccc(CNS(=O)(=O)c2cc3c4c(c2)CCN4C(=O)CC3)cc1 | -29.4
63 | Br.C=CCN1C(c2ccccc2)=CS/C1=C(\C#N)c1nnc2n1CCCCC2 | -59.2

Row | Structure (SMILES) | hERG current change (%, negative = inhibition) at 10uM [%]
64 | Cc1cc(C)n(-c2ccc(S(=O)(=O)N3CCOCC3)cc2[N+](=O)[O-])n1 | -10.9
65 | CC(C)OC(=O)CSc1nnc(COc2ccc([N+](=O)[O-])cc2)n1C | -69.9
66 | COCCOCC(O)CN1CCN(c2ccccc2)CC1.O=C(O)C(=O)O (stereo not drawn) | -3.37
67 | COc1ccccc1CN1CC(C(=O)N2CCCCO2)CCC1=O (stereo not drawn) | -65.7
68 | CN(C1=NS(=O)(=O)c2ccccc21)c1ccc(OC(=O)c2ccncc2)cc1 | -9.07
69 | CCn1c(SCC(=O)NCc2ccccc2)nc2ccccc2c1=O | -11.6
70 | CC(CCN1CCC(n2nccc2NC(=O)c2ccccc2Cl)CC1)c1ccccc1 (stereo not drawn) | -82.7
71 | Cc1cc(NC(=O)CSc2ncnc3c2cnn3-c2ccccc2)no1 | -10.8
72 | COc1ccc(CCNC(=O)C2CC3Cn4c(nc5ccccc54)C3N2Cc2ccccc2)cc1 (stereo not drawn) | -49.7
73 | O=C(/C=C/c1ccc([N+](=O)[O-])cc1)c1cccnc1 | -53
74 | COCCn1c(Cc2ccccc2)nnc1SCc1ccc([N+](=O)[O-])cc1 | -55
75 | O=[N+]([O-])c1cc(C(F)(F)F)ccc1N1CCC(O)CC1 | 0.342
76 | COc1ccc(N=C2NC(=O)CS2)c([N+](=O)[O-])c1 | 11.4
77 | CSc1ccc(CN(C)C(C)C(=O)NCc2ccccc2)cc1 (stereo not drawn) | -32.8
78 | Cl.OC(COCC1COc2ccccc2O1)CN1CCc2ccccc2C1 (stereo not drawn) | -64.9
79 | CC(C)C[C@H](NC(=O)C1CC(=O)N(c2ccc(F)cc2)C1)C(=O)N1CCCCC1 (stereo partly drawn) | -0.716
80 | OC(COc1ccccc1)CN1CCOCC1 (stereo not drawn) | 9.83
81 | O=C(CSc1nc2ccccc2[nH]1)Nc1ccc(N2CCOCC2)cc1 | 8.65

Source: publication PMC4336329 (PLoS ONE, 2015)
